From PubChem BioAssay
In the library only some 11% were active in any assay of this set; here they are far more common.
PNC inhibitor – High Content Assay for Compounds that inhibit the Assembly of the Perinucleolar Compartment; PC3M PTB-GFP, PNC prevalence imaging, 16 h; hits give low values; activity change (PNC), negative = inhibition, % at 10 µM; actives 3.1% (n = 140,000); AID 2417, 2010;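 active means readout at or below -70, meaning at least 70% loss of cells showing the perinucleolar compartment, a nuclear body marking cancer cells; inconclusive means readout between -30 and a set limit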;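 further: plate controls were DMSO wells for no effect and camptothecin positive control wells for full effect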
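Read-out is percentage of cells bearing a perinucleolar compartment, from automated 20x imaging of fixed, Hoechst-stained PC3M PTB-GFP cells. Cells were seeded 4 h, then exposed 16 h to compound (23 nl of library stock) in duplicate plates.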
HttQ103 aggreg – qHTS Multiplex Assay to Identify Dual Action Probes in a Cell Model of Huntington: Aggregate Formation (GFP). actives 1.1% (n = 220,000). PC12 HttQ103-GFP aggregates, Acumen cytometry, 40 h. Potency, µM (top dose mostly 46.1 µM), inactives show at the highest dose activity change, negative = inhibition, actives largely listed as inhibitors; further: potency means the concentration at half of the fitted maximal effect; on the % scale 0 is the no-effect control and ±100 the full control effect; nearly all actives have a fitted effect of over 60% in size
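Aggregate formation scored by laser-scanning cytometer (488 excitation, 500–530 emission) in lysed PC12 cells expressing Q103-GFP after 100 nM tebufenozide induction; library tested in dose series, with ATPLite reagent added in the multiplex.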
ALDH1A1 inh – qHTS Assay for Inhibitors of Aldehyde Dehydrogenase 1 (ALDH1A1); AID 1030, 2008; Purified ALDH1A1, NADH fluorescence, propionaldehyde substrate; Potency, µM (titrated, usually from 75.3 µM), inactives show at the top dose activity, negative = inhibition, most hits filed as inhibitors; actives 7.3% (n = 220,000); active means well fitted inhibition curve with a large enough effect, not every such curve was filed as active; inconclusive means small, poorly fitted or top-dose-only effect, or another doubt; inactive means no such curve, though single readings can be large or run the other way;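 further: potency means the concentration at half of the fitted maximal effect; plate controls were no enzyme wells and a reference inhibitor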
Target sequence (P00352 whole entry, looked up): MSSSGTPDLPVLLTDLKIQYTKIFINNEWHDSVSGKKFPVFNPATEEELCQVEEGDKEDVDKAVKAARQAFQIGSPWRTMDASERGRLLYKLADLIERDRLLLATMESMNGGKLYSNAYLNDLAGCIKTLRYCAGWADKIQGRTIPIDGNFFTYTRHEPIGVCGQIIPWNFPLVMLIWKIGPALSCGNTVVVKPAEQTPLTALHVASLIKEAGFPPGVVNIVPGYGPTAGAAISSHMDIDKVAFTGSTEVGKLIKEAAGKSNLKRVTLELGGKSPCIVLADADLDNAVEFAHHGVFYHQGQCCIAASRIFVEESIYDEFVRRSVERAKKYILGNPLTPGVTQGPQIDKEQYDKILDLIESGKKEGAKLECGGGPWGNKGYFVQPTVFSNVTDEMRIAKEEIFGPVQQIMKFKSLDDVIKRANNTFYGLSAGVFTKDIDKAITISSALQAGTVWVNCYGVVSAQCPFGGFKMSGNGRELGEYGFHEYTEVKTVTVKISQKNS
CBFb RUNX1 block – qHTS Assay for Compounds Blocking the Interaction Between CBF-beta and RUNX1 for the Treatment of Acute Myeloid Leukemia. Potency, µM (titrated, usually from 59.8 µM), for the others: at the highest dose activity, negative = inhibition, most hits filed as inhibitors. 230,000 tested, under 10 active. AID 1477, 2009. AlphaScreen CBFb-His/RUNX1-biotin binding, biochemical. Runt-related transcription factor 1 (Homo sapiens) + Core-binding factor subunit beta …; further: % of control where 0% means no effect
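Bead-based AlphaScreen assay; binding partners His-tagged CBF-beta and biotinylated RUNX1 at 30 nM each. Compound exposure 15 min after a 20-min protein preincubation; bead step 90 min; all steps at room temperature.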
HPGD inh – qHTS Assay for Inhibitors of HPGD (15-Hydroxyprostaglandin Dehydrogenase); actives 4.3% (n = 150,000); 15-hydroxyprostaglandin dehydrogenase [NAD(+)] (Homo sapiens), P15428; purified HPGD, NADH fluorescence kinetic, PGE2 substrate; Potency, µM, inactives show at the highest dose activity change, negative = inhibition, actives largely listed as inhibitors; active means well fitted inhibition curve with a large enough effect, not every such curve was filed as active; inconclusive means small, poorly fitted or top-dose-only effect, or another doubt; inactive means no such curve, though single readings can be large or run the other way; further: potency means the concentration at half of the fitted maximal effect; on the % scale 0 is the no-effect control and ±100 the full control effect
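NADH formation kinetics: reaction with 30 uM PGE2 and 1 mM NAD+ (final), 20 nM enzyme, Tris-HCl pH 8 with Tween 20, after 15 min compound preincubation at room temperature. Fluorescence change, last versus first of five reads.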
HTT ATP protect – qHTS Multiplex Assay to Identify Dual Action Probes in a Cell Model of Huntington: Cytoprotection (ATP) | PC12 HTT-Q103 induced, cytoprotection, ATP luminescence, 40 h | Potency, µM (top dose mostly 56.4 µM), without a hit: cytoprotection (ATP increase), most hits filed as activators | actives 0.14% (n = 230,000); further: potency means the concentration at half of the fitted maximal effect; % of control where 0% means no effect; nearly all actives have a fitted effect of over 45% in size
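Huntington model: PC12 line, ecdysone-inducible HTTQ103 exon1–GFP, tebufenozide 100 nM. Test articles in a dose series. Endpoint luminescence from cellular ATP.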
Starred values were filed as active, the others as inactive; ? = inconclusive; . = no result shown; [ ] = another dose, or the depositor's remark. Unless noted, the call rests on the fitted dose curve; in most records, active means well fitted curve in the direction sought with a large enough effect; inconclusive means small, poorly fitted or top-dose-only effect, or another doubt; inactive means no such curve, though single readings can be large; an effect the other way counts as inactive or inconclusive.

SMILES | PNC inhibitor | HttQ103 aggreg | ALDH1A1 inh | CBFb RUNX1 block | HPGD inh | HTT ATP protect
Cc1ccccc1C(=O)N/N=C/c1ccsc1C | 69.4 | -12.0% | -11.3% | 3.1% | -16.5% | .
CC(=O)OCC(=O)NCc1ccc2c(c1)OCO2 | ? | -8.3% | 10.5% | ? | 20µM* | 22.2%
COc1ccc(NC(=O)CCCN2C(=O)C3C4C=CC(C4)C3C2=O)c(OC)c1 (stereo not drawn) | ? | -3.1% | 12.6µM* | 8.7% | -5.1% | -2.2%[1.9 µM]
COCCOC(=O)C(C#N)c1nc2ccccc2nc1N1CCN(Cc2ccccc2)CC1 (stereo not drawn) | ? | -6.8% | ? | -3.4% | -11.9% | -35.8%[0.074 µM]
CCOC(=O)CSc1nc(C)cc(=O)[nH]1 | -9.3 | -20.9% | 3.7% | 6.9% | -7.8% | 13.0%[0.074 µM]
O=C1CC(Cc2ccccc2)C(=O)N1CCc1ccc2c(c1)OCO2 (stereo not drawn) | 48.0 | -30.0% | 17.8µM* | 26.7% | -9.2% | 13.5%
CN(c1ccccc1)S(=O)(=O)c1cccc(NC(=O)c2cc(=O)c3ccccc3o2)c1 | . | 12.6µM* | ? | -9.0% | . | -123.2%
O=S(=O)(c1ccc(C2=CSC3=NCCN23)cc1)N1CCOCC1 | -8.4 | 9.6% | 15.8µM* | 5.5% | ? | -3.8%
OC1C2COC(O2)[C@H](O)C1O (stereo partly drawn) | . | . | 6.3% | . | -12.6% | .
CCc1ccc(NC(=O)COC(=O)CN2C(=O)COc3ccccc32)cc1 | 26.0 | 10.9% | -1.0% | 0.1% | -11.2% | -15.2%
CCC1(CC)NC(=O)N(CC(=O)Nc2sc3c(c2C(N)=O)CCC3)C1=O | 26.9 | -7.1% | 22.4µM* | . | ? | 4.1%
COc1ccc(NC(=O)CC2C(=O)N(c3cccc(OC)c3)C(=O)N2CCC(C)C)cc1 (stereo not drawn) | -19.2 | 31.1% | -10.1% | -0.4% | -14.6% | 1.8%
COc1ccc(/C=C(\C#N)C(=O)OCC(=O)Nc2ccc(C(C)(C)C)cc2)cc1 | -17.2 | 19.8% | 22.4µM* | 5.1% | ? | 7.1%[10 µM]
O=C1CC(Nc2ccc(N3CCOCC3)cc2)C(=O)N1c1cccc(C(F)(F)F)c1 (stereo not drawn) | 22.2 | 26.9% | 8.91µM* | -23.6% | -26.8% | -1.7%
CC(C)(C)C1CCc2c(sc3ncn(N)c(=N)c23)C1 (stereo not drawn) | . | -6.7%[9.22 µM] | . | 7.4% | . | 4.0%[10 µM]
CC[n+]1c(/C=C/Nc2ccccc2)sc2ccccc21 | -28.2 | 11.2µM* | -2.8% | -0.8% | -6.6% | -48.0%
Cc1cc[n+](C2=C([O-])c3ccccc3C(=O)/C2=N\S(=O)(=O)c2cccs2)cc1C | ? | 10µM* | ? | -1.0% | -14.1% | -1.7%[10 µM]
CC1CCCN(c2nc3c(c(=O)n(C)c(=O)n3C)n2Cc2ccccc2)C1 (stereo not drawn) | 0.7 | -0.7% | 1.78µM* | 9.7% | -6.1% | -8.7%
COc1c(Cl)cc(-c2noc(C)c2C(=O)NCc2ccccc2)cc1Cl | 17.6 | -14.2% | ? | 10.9% | -13.6% | -21.1%
Cc1ccc(S(=O)(=O)NC(=O)Nc2c(C)n(C)n(-c3ccccc3)c2=O)cc1 | 30.6 | 11.5% | 1.8% | -3.1% | -10.9% | 8.9%[10 µM]
CCOC(=O)CSc1nnc(CCCCCN2C(=O)c3cccc4cccc(c34)C2=O)o1 | 52.2 | 4.4% | ? | 3.6% | ? | .
Nc1ccccc1SC1CC(=O)N(c2ccccc2Cl)C1=O (stereo not drawn) | . | -7.8%[9.22 µM] | 1.2% | 5.9% | . | -0.5%[10 µM]
COc1cc(/C=N/NC(=O)c2ccc3nc[nH]c3c2)cc(OC)c1OC | . | -6.6%[9.22 µM] | -2.9% | 5.3% | . | -5.0%[10 µM]
COc1cccc(C(=O)NC(=S)Nc2nnn(C)n2)c1 | -7.4 | 10.5% | 22.4µM* | -15.8% | ? | 11.0%[10 µM]
O=C1ON=C(c2ccc(Cl)cc2)/C1=C/c1ccc(O)cc1 | . | 14.8% | 12.6µM* | ? | . | -26.0%
O=C(O)CCSc1nnnn1-c1ccccc1 | -15.2 | -1.7% | -2.0% | -0.4% | . | -5.1%
Cc1cc(C)nc(SCC(=O)N2CCCCC2)n1 | ? | -8.8% | ? | 2.1% | 7.94µM* | -18.3%
Cc1nc2sc(C(N)=O)c(N)c2c(C)c1CC(=O)c1ccccc1 | . | 3.55µM* | -12.9% | -5.3% | . | -41.2%
O=c1c2ccccc2cnn1Cc1n[nH]c(=S)n1-c1ccccc1Cl | -17.4 | -0.7% | 31.6µM* | -9.6% | ? | .
